# Reference: paper PMC11006913
# Target: T1, NKX2-6 (Homo sapiens, UniProt A6NCS4 118-204, F151L)
# T1 sequence: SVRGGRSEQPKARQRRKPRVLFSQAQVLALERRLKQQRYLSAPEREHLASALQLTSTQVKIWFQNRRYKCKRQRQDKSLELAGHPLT
# Test: PBM; 200 nM protein, PBS
# Conditions: dsDNA, one strand shown
row,Sequence,binding signal
1,AACACTTG,"10.8 upbm affinity estimate (log intensity, higher = more binding, comparable within an allelic series)"
2,AAGTGCTA,"10.6 upbm affinity estimate (log intensity, higher = more binding, comparable within an allelic series)"
3,AAGTGTCT,"10.6 upbm affinity estimate (log intensity, higher = more binding, comparable within an allelic series)"
4,AAACACTT,"10.9 upbm affinity estimate (log intensity, higher = more binding, comparable within an allelic series)"
5,AAGTGTTC,"10.8 upbm affinity estimate (log intensity, higher = more binding, comparable within an allelic series)"
6,ACACTTAC,"10.6 upbm affinity estimate (log intensity, higher = more binding, comparable within an allelic series)"
7,CAAGTGTC,"10.6 upbm affinity estimate (log intensity, higher = more binding, comparable within an allelic series)"
8,ACTTAAGG,"10.6 upbm affinity estimate (log intensity, higher = more binding, comparable within an allelic series)"
9,ACAAGTGT,"10.6 upbm affinity estimate (log intensity, higher = more binding, comparable within an allelic series)"

# Target: HOXC9 (Homo sapiens, UniProt P31274 178-260, R222W)
# Test: PBM; 200 nM protein, PBS
# Conditions: dsDNA, one strand shown
# HOXC9, sequence (P31274 178-260 R222W): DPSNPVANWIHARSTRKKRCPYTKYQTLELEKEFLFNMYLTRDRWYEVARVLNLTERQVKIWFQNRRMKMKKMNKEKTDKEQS
row,Sequence,binding signal
1,AATAAATT,"11.1 upbm affinity estimate (log intensity, higher = more binding, comparable within an allelic series)"
2,ATTAAAAA,"11 upbm affinity estimate (log intensity, higher = more binding, comparable within an allelic series)"
3,ATAAAAAA,"11.1 upbm affinity estimate (log intensity, higher = more binding, comparable within an allelic series)"
4,ATAAAATC,"11.1 upbm affinity estimate (log intensity, higher = more binding, comparable within an allelic series)"

# Target: NKX3-2 (Homo sapiens, UniProt P78367 192-278, P234S)
# Test: PBM; 200 nM protein, PBS
# Conditions: dsDNA, one strand shown
# NKX3-2 (Homo sapiens, UniProt P78367 192-278, P234S), sequence (P78367 192-278 P234S): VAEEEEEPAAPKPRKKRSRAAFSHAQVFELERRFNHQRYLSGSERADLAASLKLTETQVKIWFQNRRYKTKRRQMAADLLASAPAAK
row,Sequence,binding signal
1,CGACGGCC,"10.7 upbm affinity estimate (log intensity, higher = more binding, comparable within an allelic series)"
2,AGCCGCGC,"10.5 upbm affinity estimate (log intensity, higher = more binding, comparable within an allelic series)"
3,AAAAGGGT,"11.5 upbm affinity estimate (log intensity, higher = more binding, comparable within an allelic series)"
4,CGAGTGCA,"11.7 upbm affinity estimate (log intensity, higher = more binding, comparable within an allelic series)"
5,CAAACCAG,"10.6 upbm affinity estimate (log intensity, higher = more binding, comparable within an allelic series)"
6,TCTGGGCA,"10.6 upbm affinity estimate (log intensity, higher = more binding, comparable within an allelic series)"
7,ACCAAGAG,"11.7 upbm affinity estimate (log intensity, higher = more binding, comparable within an allelic series)"
8,AGGAAAAA,"10.5 upbm affinity estimate (log intensity, higher = more binding, comparable within an allelic series)"
9,CAAAGAGG,"11.9 upbm affinity estimate (log intensity, higher = more binding, comparable within an allelic series)"
10,CCTGGCCG,"10.5 upbm affinity estimate (log intensity, higher = more binding, comparable within an allelic series)"
11,ACGGTGTC,"10.6 upbm affinity estimate (log intensity, higher = more binding, comparable within an allelic series)"
12,CGGGCAGC,"10.6 upbm affinity estimate (log intensity, higher = more binding, comparable within an allelic series)"
13,GAAGTGTC,"12.2 upbm affinity estimate (log intensity, higher = more binding, comparable within an allelic series)"
14,TAAGAACA,"11.4 upbm affinity estimate (log intensity, higher = more binding, comparable within an allelic series)"
15,CGAAGTGC,"12.5 upbm affinity estimate (log intensity, higher = more binding, comparable within an allelic series)"
16,ACACTTAC,"12.5 upbm affinity estimate (log intensity, higher = more binding, comparable within an allelic series)"
17,ACTCTGAT,"11.5 upbm affinity estimate (log intensity, higher = more binding, comparable within an allelic series)"
18,AAGTGCCG,"12.5 upbm affinity estimate (log intensity, higher = more binding, comparable within an allelic series)"
19,AGCACTTC,"12.4 upbm affinity estimate (log intensity, higher = more binding, comparable within an allelic series)"
20,CTCTAGAG,"10.9 upbm affinity estimate (log intensity, higher = more binding, comparable within an allelic series)"
21,AGGCATGG,"10.6 upbm affinity estimate (log intensity, higher = more binding, comparable within an allelic series)"

# Target: NKX3-2 (Homo sapiens, UniProt P78367 192-278)
# Test: PBM; 200 nM protein, PBS
# Conditions: dsDNA, one strand shown
# NKX3-2 (Homo sapiens, UniProt P78367 192-278), sequence (P78367 192-278): as the sequence (P78367 192-278 P234S) above, with S43P counted along it
row,Sequence,binding signal
1,CGACGGCC,"10.6 upbm affinity estimate (log intensity, higher = more binding, comparable within an allelic series)"
2,AGCCGCGC,"10.5 upbm affinity estimate (log intensity, higher = more binding, comparable within an allelic series)"
3,AAAAGGGT,"11.6 upbm affinity estimate (log intensity, higher = more binding, comparable within an allelic series)"
4,CGAGTGCA,"11.8 upbm affinity estimate (log intensity, higher = more binding, comparable within an allelic series)"
5,CAAACCAG,"10.7 upbm affinity estimate (log intensity, higher = more binding, comparable within an allelic series)"
6,TCTGGGCA,"10.6 upbm affinity estimate (log intensity, higher = more binding, comparable within an allelic series)"
7,ACCAAGAG,"11.8 upbm affinity estimate (log intensity, higher = more binding, comparable within an allelic series)"
8,AGGAAAAA,"10.6 upbm affinity estimate (log intensity, higher = more binding, comparable within an allelic series)"
9,CAAAGAGG,"12 upbm affinity estimate (log intensity, higher = more binding, comparable within an allelic series)"
10,CCTGGCCG,"10.5 upbm affinity estimate (log intensity, higher = more binding, comparable within an allelic series)"
11,ACGGTGTC,"10.6 upbm affinity estimate (log intensity, higher = more binding, comparable within an allelic series)"
12,CGGGCAGC,"10.5 upbm affinity estimate (log intensity, higher = more binding, comparable within an allelic series)"
13,GAAGTGTC,"12.3 upbm affinity estimate (log intensity, higher = more binding, comparable within an allelic series)"
14,TAAGAACA,"11.5 upbm affinity estimate (log intensity, higher = more binding, comparable within an allelic series)"
15,ACTCTGAT,"11.6 upbm affinity estimate (log intensity, higher = more binding, comparable within an allelic series)"
16,AAGTGCCG,"12.6 upbm affinity estimate (log intensity, higher = more binding, comparable within an allelic series)"
17,AGCACTTC,"12.4 upbm affinity estimate (log intensity, higher = more binding, comparable within an allelic series)"
18,CTCTAGAG,"10.9 upbm affinity estimate (log intensity, higher = more binding, comparable within an allelic series)"
19,AGGCATGG,"10.5 upbm affinity estimate (log intensity, higher = more binding, comparable within an allelic series)"
